{
  "source": "PubChem BioAssay AID1159580",
  "about": "(chemical genetic matrix, 2015)",
  "assay": "chemical genetic growth profiling, strain panel (AID 1159580);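 note: tested at 20 µM; growth read once vehicle control cultures reached saturation at 30 °C; 1 = growth at the plate median or of vehicle wells; lower values mean less growth of the strain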",
  "details": "S. cerevisiae deletion strains, growth OD",
  "key": {"[1]": {"details": "locus YDL101C, strain DUN1, hits give low values"}, "[2]": {"details": "locus YHR030C, strain SLT2, hits give low values"}},
  "note": "Hit rate of the full screen: of about 5,500 compounds, about 2,000 (36%) were called active. Not shown: some 18% with an inconclusive outcome. Some of the results follow. Values without a mark were called inactive. Cut-off read from the data, not from the text of the source: active = normalized growth mostly below about 0.91 (no sharp cut-off); inconclusive = no clear call, values can overlap the other calls; inactive = mostly above about 0.92.",
  "data": [
    {"smiles": "N/C(Cc1cccc2ccccc12)=N/OC(=O)c1ccc(Cl)cc1", "values": [
      {"measurement": "normalized growth", "setting": "locus YAR019C, strain CDC15, hits give low values", "result": 0.954},
      {"measurement": "normalized growth", "setting": "locus YBL105C, strain PKC1, hits give low values", "result": 0.952},
      {"measurement": "normalized growth", "setting": "locus YBR135W, strain CKS1, hits give low values", "result": 0.947},
      {"measurement": "normalized growth", "setting": "locus YBR136W, strain MEC1, hits give low values", "result": 0.93},
      {"measurement": "normalized growth", "setting": "locus YBR160W, strain CDC28, hits give low values", "result": 0.928},
      {"measurement": "normalized growth", "setting": "locus YDL017W, strain CDC7, hits give low values", "result": 0.949},
      {"measurement": "normalized growth", "setting": "locus YDL028C, strain MPS1, hits give low values", "result": 0.916},
      {"measurement": "normalized growth", "setting": "[1]", "result": 0.961},
      {"measurement": "normalized growth", "setting": "locus YDL108W, strain KIN28, hits give low values", "result": 0.934},
      {"measurement": "normalized growth", "setting": "locus YDL132W, strain cdc53, hits give low values", "result": 0.951},
      {"measurement": "normalized growth", "setting": "locus YDL214C, strain PRR2, hits give low values", "result": 0.85},
      {"measurement": "normalized growth", "setting": "locus YDR052C, strain DBF4, hits give low values", "result": 0.967},
      {"measurement": "normalized growth", "setting": "locus YDR054C, strain cdc34, hits give low values", "result": 0.952},
      {"measurement": "normalized growth", "setting": "locus YDR226W, strain ADK1, hits give low values", "result": 0.954},
      {"measurement": "normalized growth", "setting": "locus YDR477W, strain SNF1, hits give low values", "result": 0.937},
      {"measurement": "normalized growth", "setting": "locus YER123W, strain YCK3, hits give low values", "result": 0.878},
      {"measurement": "normalized growth", "setting": "locus YER133W, strain GLC7, hits give low values", "result": 0.889},
      {"measurement": "normalized growth", "setting": "locus YFL009W, strain cdc4, hits give low values", "result": 0.938},
      {"measurement": "normalized growth", "setting": "locus YFL029C, strain CAK1, hits give low values", "result": 0.936},
      {"measurement": "normalized growth", "setting": "locus YFR003C, strain YPI1, hits give low values", "result": 0.955},
      {"measurement": "normalized growth", "setting": "locus YFR019W, strain FAB1, hits give low values", "result": 0.928},
      {"measurement": "normalized growth", "setting": "locus YFR028C, strain CDC14, hits give low values", "result": 0.956},
      {"measurement": "normalized growth", "setting": "locus YGR040W, strain KSS1, hits give low values", "result": 0.937},
      {"measurement": "normalized growth", "setting": "locus YGR052W, strain FMP48, hits give low values", "result": 0.941},
      {"measurement": "normalized growth", "setting": "locus YGR092W, strain DBF2, hits give low values", "result": 0.931},
      {"measurement": "normalized growth", "setting": "[2]", "result": "0.666 (active)"},
      {"measurement": "normalized growth", "setting": "locus YHR079C, strain IRE1, hits give low values", "result": 0.965},
      {"measurement": "normalized growth", "setting": "locus YHR082C, strain KSP1, hits give low values", "result": 0.953},
      {"measurement": "normalized growth", "setting": "locus YHR205W, strain SCH9, hits give low values", "result": 0.835},
      {"measurement": "normalized growth", "setting": "locus YIL147C, strain SLN1, hits give low values", "result": 0.94},
      {"measurement": "normalized growth", "setting": "locus YJL095W, strain BCK1, hits give low values", "result": 0.874},
      {"measurement": "normalized growth", "setting": "locus YJL128C, strain PBS2, hits give low values", "result": 0.935},
      {"measurement": "normalized growth", "setting": "locus YJL157C, strain FAR1, hits give low values", "result": 0.899},
      {"measurement": "normalized growth", "setting": "locus YJR016C, strain ILV3, hits give low values", "result": 0.962},
      {"measurement": "normalized growth", "setting": "locus YJR066W, strain TOR1 (second series), hits give low values", "result": 0.879},
      {"measurement": "normalized growth", "setting": "locus YJR066W, strain TOR1, hits give low values", "result": 0.847},
      {"measurement": "normalized growth", "setting": "locus YKL048C, strain ELM1, hits give low values", "result": 0.967},
      {"measurement": "normalized growth", "setting": "locus YKL067W, strain YNK1, hits give low values", "result": 0.846},
      {"measurement": "normalized growth", "setting": "locus YKL101W, strain HSL1, hits give low values", "result": 0.939},
      {"measurement": "normalized growth", "setting": "locus YKL193C, strain SDS22, hits give low values", "result": 0.978},
      {"measurement": "normalized growth", "setting": "locus YKL203C, strain TOR2, hits give low values", "result": 0.969},
      {"measurement": "normalized growth", "setting": "locus YLR113W, strain HOG1, hits give low values", "result": "0.858 (active)"},
      {"measurement": "normalized growth", "setting": "locus YLR133W, strain CKI1, hits give low values", "result": 0.876},
      {"measurement": "normalized growth", "setting": "locus YLR403W, strain SFP1, hits give low values", "result": 0.919},
      {"measurement": "normalized growth", "setting": "locus YML070W, strain DAK1, hits give low values", "result": 0.892},
      {"measurement": "normalized growth", "setting": "locus YMR001C, strain CDC5, hits give low values", "result": 0.963},
      {"measurement": "normalized growth", "setting": "locus YMR205C, strain PFK2 (second series), hits give low values", "result": 0.872},
      {"measurement": "normalized growth", "setting": "locus YMR277W, strain FCP1, hits give low values", "result": 0.925},
      {"measurement": "normalized growth", "setting": "locus YNL006W, strain LST8, hits give low values", "result": 0.977},
      {"measurement": "normalized growth", "setting": "locus YNL020C, strain ARK1, hits give low values", "result": 0.909},
      {"measurement": "normalized growth", "setting": "locus YNL161W, strain CBK1, hits give low values", "result": 0.963},
      {"measurement": "normalized growth", "setting": "locus YNL183C, strain NPR1, hits give low values", "result": 0.92},
      {"measurement": "normalized growth", "setting": "locus YNL207W, strain RIO2, hits give low values", "result": 0.932},
      {"measurement": "normalized growth", "setting": "locus YNL222W, strain SSU72, hits give low values", "result": 0.95},
      {"measurement": "normalized growth", "setting": "locus YNL307C, strain MCK1 (second series), hits give low values", "result": 0.941},
      {"measurement": "normalized growth", "setting": "locus YOL078W, strain AVO1, hits give low values", "result": 0.943},
      {"measurement": "normalized growth", "setting": "locus YOL136C, strain PFK27, hits give low values", "result": 0.927},
      {"measurement": "normalized growth", "setting": "locus YOR061W, strain CKA2, hits give low values", "result": 0.892},
      {"measurement": "normalized growth", "setting": "locus YOR119C, strain RIO1, hits give low values", "result": 0.917},
      {"measurement": "normalized growth", "setting": "locus YOR231W, strain MKK1, hits give low values", "result": 0.926},
      {"measurement": "normalized growth", "setting": "locus YOR329C, strain SCD5, hits give low values", "result": 0.968},
      {"measurement": "normalized growth", "setting": "locus YPL031C, strain PHO85, hits give low values", "result": 0.915},
      {"measurement": "normalized growth", "setting": "locus YPL153C, strain RAD53, hits give low values", "result": 0.927},
      {"measurement": "normalized growth", "setting": "locus YPL204W, strain HRR25, hits give low values", "result": 0.922},
      {"measurement": "normalized growth", "setting": "locus YPL209C, strain IPL1, hits give low values", "result": 0.964},
      {"measurement": "normalized growth", "setting": "locus YPL256C, strain CLN2, hits give low values", "result": 0.888},
      {"measurement": "normalized growth", "setting": "locus YPR025C, strain CCL1, hits give low values", "result": 0.947},
      {"measurement": "normalized growth", "setting": "locus YPR106W, strain ISR1, hits give low values", "result": 0.986},
      {"measurement": "normalized growth", "setting": "locus YPR111W, strain DBF20, hits give low values", "result": 0.916},
      {"measurement": "normalized growth", "setting": "strain NNK1, hits give low values", "result": 0.948},
      {"measurement": "normalized growth", "setting": "strain TSCII, hits give low values", "result": 0.926}
    ]},
    {"smiles": "O=C(O)CCCNCc1cccc2ccccc12", "values": [
      {"measurement": "normalized growth", "setting": "locus YAL013W, strain DEP1, hits give low values", "result": 1.01},
      {"measurement": "normalized growth", "setting": "locus YBR229C, strain ROT2, hits give low values", "result": 1.01},
      {"measurement": "normalized growth", "setting": "[1]", "result": 0.998},
      {"measurement": "normalized growth", "setting": "locus YDR150W, strain NUM1, hits give low values", "result": 0.984},
      {"measurement": "normalized growth", "setting": "locus YEL061C, strain CIN8, hits give low values", "result": 1.01},
      {"measurement": "normalized growth", "setting": "locus YGR078C, strain PAC10, hits give low values", "result": 1.01},
      {"measurement": "normalized growth", "setting": "locus YGR229C, strain SMI1, hits give low values", "result": 1},
      {"measurement": "normalized growth", "setting": "[2]", "result": 1.02},
      {"measurement": "normalized growth", "setting": "locus YHR087W, strain rtc3, hits give low values", "result": 1.01},
      {"measurement": "normalized growth", "setting": "locus YJL187C, strain SWE1, hits give low values", "result": 1},
      {"measurement": "normalized growth", "setting": "locus YJR043C, strain POL32, hits give low values", "result": 1.01},
      {"measurement": "normalized growth", "setting": "locus YJR075W, strain HOC1, hits give low values", "result": 0.974},
      {"measurement": "normalized growth", "setting": "locus YKL190W, strain CNB1, hits give low values", "result": 1},
      {"measurement": "normalized growth", "setting": "locus YLR039C, strain RIC1, hits give low values", "result": 1},
      {"measurement": "normalized growth", "setting": "locus YLR058C, strain SHM2 (second series), hits give low values", "result": 1},
      {"measurement": "normalized growth", "setting": "locus YLR085C, strain ARP6, hits give low values", "result": 1.01},
      {"measurement": "normalized growth", "setting": "locus YLR262C, strain YPT6, hits give low values", "result": 0.999},
      {"measurement": "normalized growth", "setting": "locus YML094W, strain GIM5, hits give low values", "result": 1.07},
      {"measurement": "normalized growth", "setting": "locus YMR219W, strain ESC1, hits give low values", "result": 0.992},
      {"measurement": "normalized growth", "setting": "locus YMR263W, strain SAP30, hits give low values", "result": 1},
      {"measurement": "normalized growth", "setting": "locus YNL153C, strain GIM3, hits give low values", "result": 0.992},
      {"measurement": "normalized growth", "setting": "locus YNL298W, strain CLA4 (second series), hits give low values", "result": 1},
      {"measurement": "normalized growth", "setting": "locus YNL322C, strain KRE1, hits give low values", "result": 1.01},
      {"measurement": "normalized growth", "setting": "locus YNR030W, strain Alg12, hits give low values", "result": 1},
      {"measurement": "normalized growth", "setting": "locus YPL055C, strain LGE1, hits give low values", "result": 1.03},
      {"measurement": "normalized growth", "setting": "locus YPL241C, strain CIN2, hits give low values", "result": 1.06},
      {"measurement": "normalized growth", "setting": "locus YPR135W, strain CTF4, hits give low values", "result": 1.05}
    ]}
  ]
}
